About 83,000 compounds went through this panel and 20% of them were active in at least one assay; those are over-represented in the sample as a whole.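 For each line, cells grew in 96-well plates with the test compound present at a single concentration for 48 hours.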 A number with no mark means an inactive call. Rule for the calls: active = growth percent below 10; inactive = the rest.
What follows are molecules tested on NCI-H322M lung (assay: NCI-60 one-dose screen, 48 h (100 = growth as untreated, 0 = no growth, -100 = all killed)). Conditions: 10 µM unless noted.
`N#C/C(=C1C=C/C(=N/O)C(Cl)=C/1)c1ccc(Cl)cc1` showed a growth of 118%.
Work on `c1coc(CNc2ccnc(Nc3ccc(OCCN4CCCCC4)cc3)n2)c1` yielded a growth of 101%.
Molecule `C=C1CCC2C(C)(CO)C(O)CCC2(C)C1C/C=C1/C(=O)OCC1O/C=C/c1ccccc1` (configuration not stated) has a growth of 94.7%.
Molecule `C=C(C)[C@@H]1CC[C@]2(C(=O)N3CCNCC3)CC[C@]3(C)[C@H](CC[C@@H]4[C@@]5(C)C/C(=C/c6ccncc6)C(=O)C(C)(C)[C@@H]5CC[C@]43C)[C@@H]12` has a growth of 110%.
`CCOC(=O)C1C(=O)C=C(c2ccc(OC)cc2)CC1c1sc(N(C)Cc2ccccc2)nc1Cl` (configuration not stated) gave a growth of 76.1%.
With `COc1cc(/C=C/C(=O)/C=C/c2cc(OC)c3c(c2)OCO3)cc2c1OCO2` the growth was 108%.
`C[n+]1c(/C=C/c2c(O)ccc3ccccc23)ccc2ccccc21` showed a growth of 42.9%.
`CCN(CC)CCC(CNc1c2ccc(Cl)cc2nc2ccc(OC)cc12)c1ccccc1` (configuration not stated) was tested, and the growth was 17.5%.
Work on `C=C1CC2(OC1=O)C(=O)N(CCCN1C(=O)C3(CC(=C)C(=O)O3)c3ccccc31)c1ccccc12` (configuration not stated) yielded a growth of 86.1%.
For `CN(CCCCCl)P(=O)(OCc1ccc([N+](=O)[O-])o1)C(F)(F)C[C@H](NC(=O)CNC(=O)c1ccc(N=[N+]=[N-])cc1)C(=O)NCCc1ccc(O)cc1` (some centres not stated), the growth was 93.8%.
`COc1ccc(C(=O)N2NC(=O)/C(=C/c3ccc(Br)cc3)N=C2c2ccccc2)cc1` gave a growth of 90.6%.
With `N#Cc1c(-c2ccccc2)cc(-c2ccccc2)n(CC(=O)NO)c1=O` the growth was 81.2%.

Reference: PubChem BioAssay (NCI)
